Laboratory results: the supplement of paper PMC10849652
About 7,900 targets were measured; listed, in parts, are those with a hit and a random draw of the rest. About 0.6% of all pairs of compound and target were hits.

Columns and labels:
Experiment in all cases: log2 fold change, soluble protein after heating vs DMSO (PISA); higher = thermal stabilisation; K562 cells, 10 uM, 30 min; active = over 0.2 and 3.5 SD of the protein, either way, in both replicates (recomputed)
IRAK-1-4 Inhibitor I = compound: C1COCCN1CCN2C3=CC=CC=C3N=C2NC(=O)C4=CC(=CC=C4)[N+](=O)[O-] [IRAK-1-4 Inhibitor I]
In short: (§1)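 Quantification of soluble protein used TMTpro 16plex LC-MS/MS, with channel sums equalised. Samples were the supernatant after 21,000xg for 90 min of pooled aliquots from K562 cells (2×10^6 cells/mL) treated with 10 μM compound for 30 min, heated for 3 min over 48°C-58°C, and extracted in PBS with 0.5% NP-40 at 4°C. Values, from duplicates, describe thermal stability against control samples on a log2 fold-change scale.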

ibrutinib = compound: C=CC(=O)N1CCC[C@@H](n2nc(-c3ccc(Oc4ccccc4)cc3)c3c(N)ncnc32)C1 [ibrutinib]
In short: as §1

[1] = compound: CC(=O)c1cnc2ccc(-c3cc(Cl)c(O)c(Cl)c3)nc2c1N[C@H]1CC[C@H](CN(C)C)CC1
In short: as §1

ralimetinib = compound: CC(C)(C)Cn1c(N)nc2ccc(-c3[nH]c(C(C)(C)C)nc3-c3ccc(F)cc3)nc21 [ralimetinib]
In short: as §1

[2] = compound: CC(C)(O)CC(=O)NCCn1ccc2ncnc(Nc3ccc(Oc4cccc(C(F)(F)F)c4)c(Cl)c3)c21
In short: as §1

[3] = compound: CC(C)C1=C2N=C(C=C(N2N=C1)NCC3=CC=CC=C3)NCCCCCCN
In short: as §1

[4] = compound: CC(C)C[C@@H](C=O)NC(=O)[C@H](CC(C)C)NC(=O)[C@H](CC(C)C)NC(=O)OCc1ccccc1
In short: as §1

pinometostat = compound: CC(C)N(C[C@H]1O[C@@H](n2cnc3c(N)ncnc32)[C@H](O)[C@@H]1O)[C@H]1C[C@@H](CCc2nc3cc(C(C)(C)C)ccc3[nH]2)C1 [pinometostat]
In short: as §1

[5] = compound: CC1=C(C(CC(=O)N1)C2=CC=C(C=C2)C(F)(F)F)C(=O)NC3=C(C=C4C(=C3)C=NN4)F
In short: as §1

[6] = compound: CC1=C(C2=C(C=C1)C(=O)C3=CC=CC=C3N2CCCN)C
In short: as §1

[7] = compound: CC1=C(C=C(C=C1)NC(=O)C2=CC(=CC=C2)C(C)(C)C#N)NC3=CC4=C(C=C3)N=CN(C4=O)C
In short: as §1

[8] = compound: CC1=C(C=C(C=C1)NC(=O)C2=CC(=CC=C2)N(C)C)NC(=O)C3=CC=C(C=C3)O
In short: as §1

[9] = compound: CC1=CC=C(C=C1)SC2=C3C=C(SC3=CN=C2)C(=O)N
In short: as §1

[10] = compound: CC1=NC(=CC=C1)C2=C(N=C(N2)C(C)(C)C)C3=CC4=NC=CN=C4C=C3
In short: as §1

Nexturastat A = compound: CCCCN(Cc1ccc(C(=O)NO)cc1)C(=O)Nc1ccccc1 [Nexturastat A]
In short: as §1

vemurafenib = compound: CCCS(=O)(=O)Nc1ccc(F)c(C(=O)c2c[nH]c3ncc(-c4ccc(Cl)cc4)cc23)c1F [vemurafenib]
In short: as §1

[11] = compound: CCCS(=O)(=O)Nc1ccc(F)c(C(=O)c2c[nH]c3ncc(Cl)cc23)c1F
In short: as §1

[12] = compound: CCCc1cc(C)[nH]c(=O)c1CNC(=O)c1cc(-c2ccnc(N3CCN(C)CC3)c2)cc2c1cnn2C(C)C
In short: as §1

givinostat = compound: CCN(CC)Cc1ccc2cc(COC(=O)Nc3ccc(C(=O)NO)cc3)ccc2c1 [givinostat]
In short: as §1

barasertib = compound: CCN(CCCOc1ccc2c(Nc3cc(CC(=O)Nc4cccc(F)c4)[nH]n3)ncnc2c1)CCOP(=O)(O)O [barasertib]
In short: as §1

Measured: log2 fold change

NCAPH (UniProt Q15003)
Sequence of UniProt Q15003 (Q15003 whole entry, looked up): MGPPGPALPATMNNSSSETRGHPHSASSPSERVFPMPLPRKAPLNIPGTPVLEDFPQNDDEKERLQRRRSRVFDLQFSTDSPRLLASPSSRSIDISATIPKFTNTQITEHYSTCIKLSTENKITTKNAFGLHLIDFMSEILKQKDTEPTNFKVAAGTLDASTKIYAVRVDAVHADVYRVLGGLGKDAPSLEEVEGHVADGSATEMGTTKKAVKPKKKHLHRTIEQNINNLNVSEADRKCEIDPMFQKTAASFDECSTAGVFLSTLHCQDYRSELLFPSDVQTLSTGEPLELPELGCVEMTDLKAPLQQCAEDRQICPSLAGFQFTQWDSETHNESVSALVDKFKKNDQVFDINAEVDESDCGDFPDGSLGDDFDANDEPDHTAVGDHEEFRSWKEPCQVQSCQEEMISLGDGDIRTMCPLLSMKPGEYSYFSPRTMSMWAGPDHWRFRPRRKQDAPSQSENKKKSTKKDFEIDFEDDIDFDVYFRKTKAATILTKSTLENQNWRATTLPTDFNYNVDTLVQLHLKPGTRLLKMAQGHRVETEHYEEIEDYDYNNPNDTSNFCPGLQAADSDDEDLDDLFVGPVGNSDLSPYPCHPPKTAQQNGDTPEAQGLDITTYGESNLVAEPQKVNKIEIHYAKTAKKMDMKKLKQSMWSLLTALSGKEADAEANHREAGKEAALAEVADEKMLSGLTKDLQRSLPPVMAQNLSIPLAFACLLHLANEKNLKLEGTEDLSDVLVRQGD
inactive: IRAK-1-4 Inhibitor I -0.124 | ibrutinib -0.045 | [1] 0.097 | ralimetinib 0.007 | [2] -0.094 | [3] -0.023 | [4] 0.02 | pinometostat 0.08 | [5] 0.017 | [6] -0.006 | [7] 0.02 | [8] -0.091 | [9] 0.013 | [10] 0.012 | Nexturastat A 0.09 | vemurafenib 0.068 | [11] 0.065 | [12] 0.067 | givinostat 0.238 | barasertib 0.042

OSTC (UniProt Q9NRP0)
Sequence of UniProt Q9NRP0 (Q9NRP0 whole entry, looked up): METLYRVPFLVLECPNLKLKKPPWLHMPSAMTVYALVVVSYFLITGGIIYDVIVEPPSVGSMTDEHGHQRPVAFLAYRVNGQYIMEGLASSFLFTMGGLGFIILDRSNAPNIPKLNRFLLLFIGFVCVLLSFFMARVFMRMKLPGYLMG
active: [3] -0.377
inactive: IRAK-1-4 Inhibitor I -0.002 | ibrutinib -0.013 | [1] -0.022 | ralimetinib 0.004 | [2] -0.055 | [4] -0.046 | pinometostat -0.023 | [5] -0.031 | [6] 0.119 | [7] 0.001 | [8] 0.001 | [9] 0.047 | [10] 0.058 | Nexturastat A -0.114 | vemurafenib -0.115 | [11] 0.068 | [12] -0.058 | givinostat 0.076 | barasertib 0.061

MT-ATP6 (UniProt P00846)
inactive: IRAK-1-4 Inhibitor I 0 | ibrutinib -0.68 | [1] -0.178 | ralimetinib -0.178 | [2] -0.033 | [3] -0.06 | [4] -0.165 | pinometostat -0.162 | [5] -0.218 | [6] -0.072 | [7] -0.009 | [8] 0.041 | [9] 0.008 | [10] 0.026 | Nexturastat A -0.133 | vemurafenib -0.159 | [11] -0.043 | [12] -0.014 | givinostat -0.074 | barasertib 0.567

PAAF1 (UniProt Q9BRP4)
Sequence of UniProt Q9BRP4 (Q9BRP4 whole entry, looked up): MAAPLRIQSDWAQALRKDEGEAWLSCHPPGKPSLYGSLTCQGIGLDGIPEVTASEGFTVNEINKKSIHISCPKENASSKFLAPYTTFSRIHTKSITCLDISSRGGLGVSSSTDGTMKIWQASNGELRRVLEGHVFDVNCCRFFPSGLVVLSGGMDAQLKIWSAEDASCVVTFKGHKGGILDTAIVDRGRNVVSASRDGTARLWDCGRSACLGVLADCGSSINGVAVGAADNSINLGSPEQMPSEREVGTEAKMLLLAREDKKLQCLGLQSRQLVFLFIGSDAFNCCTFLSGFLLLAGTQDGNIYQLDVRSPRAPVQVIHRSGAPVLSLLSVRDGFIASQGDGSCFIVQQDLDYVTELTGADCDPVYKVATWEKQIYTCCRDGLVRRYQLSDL
inactive: IRAK-1-4 Inhibitor I 0.037 | ibrutinib -0.003 | [1] -0.029 | ralimetinib 0.001 | [2] 0.007 | [3] 0.037 | pinometostat -0.026 | [5] 0.008 | [6] 0.027 | [7] -0.026 | [8] -0.005 | [9] 0.016 | [10] 0.003 | Nexturastat A -0.035 | vemurafenib -0.028 | [11] 0.019 | [12] -0.038 | givinostat 0.023 | barasertib 0.021
active: [4] -0.28

MRPS5 (UniProt P82675)
inactive: IRAK-1-4 Inhibitor I -0.071 | ibrutinib 0.057 | [1] -0.019 | ralimetinib 0 | [2] -0.088 | [3] -0.083 | [4] 0.078 | pinometostat 0.056 | [5] -0.112 | [6] -0.207 | [7] 0.08 | [8] -0.086 | [9] -0.005 | [10] 0.004 | Nexturastat A 0.159 | vemurafenib -0.048 | [11] 0.062 | [12] 0.016 | givinostat 0.013 | barasertib 0.023

NDUFA9 (UniProt Q16795)
Sequence of UniProt Q16795 (Q16795 whole entry, looked up): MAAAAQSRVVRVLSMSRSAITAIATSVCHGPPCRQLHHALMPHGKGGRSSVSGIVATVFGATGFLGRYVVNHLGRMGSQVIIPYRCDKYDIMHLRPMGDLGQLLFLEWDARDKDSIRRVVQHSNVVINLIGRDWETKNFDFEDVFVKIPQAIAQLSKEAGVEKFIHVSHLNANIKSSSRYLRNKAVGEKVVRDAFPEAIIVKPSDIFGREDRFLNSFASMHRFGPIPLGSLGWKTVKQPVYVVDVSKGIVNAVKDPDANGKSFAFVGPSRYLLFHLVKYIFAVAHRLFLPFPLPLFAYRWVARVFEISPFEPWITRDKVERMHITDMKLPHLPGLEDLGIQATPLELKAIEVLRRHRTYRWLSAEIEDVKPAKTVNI
inactive: IRAK-1-4 Inhibitor I 0.003 | ibrutinib -0.036 | [1] -0.037 | ralimetinib -0.011 | [2] -0.211 | [3] -0.101 | [4] 0 | pinometostat -0.006 | [5] -0.01 | [6] 0.086 | [7] 0.023 | [8] -0.036 | [9] 0.019 | [10] 0.04 | Nexturastat A -0.095 | vemurafenib 0.009 | [11] 0.039 | [12] -0.044 | givinostat 0.041 | barasertib 0.026

NUDT1 (UniProt P36639)
inactive: IRAK-1-4 Inhibitor I 0.025 | [2] -0.263 | [4] -0.082 | pinometostat -0.017 | [5] -0.069 | [6] 0.074 | [7] -0.016 | [8] -0.058 | [9] -0.064 | [10] -0.164 | Nexturastat A -0.086 | vemurafenib -0.004 | [11] 0.209 | [12] -0.026 | givinostat -0.042 | barasertib -0.03
active: ibrutinib 0.943 | [1] 0.816 | ralimetinib 1.69 | [3] 0.946

NUDT16 (UniProt Q96DE0)
Sequence of UniProt Q96DE0 (Q96DE0 whole entry, looked up): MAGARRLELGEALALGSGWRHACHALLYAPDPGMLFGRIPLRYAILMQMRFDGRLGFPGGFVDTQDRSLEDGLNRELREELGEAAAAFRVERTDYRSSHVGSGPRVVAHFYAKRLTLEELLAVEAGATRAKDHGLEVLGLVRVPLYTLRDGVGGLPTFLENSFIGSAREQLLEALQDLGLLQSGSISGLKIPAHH
inactive: IRAK-1-4 Inhibitor I 0.049 | ibrutinib 0.03 | [1] 0.022 | ralimetinib -0.039 | [2] 0.005 | [3] 0.066 | [4] -0.001 | pinometostat -0.001 | [5] 0.017 | [6] 0.004 | [7] -0.031 | [8] -0.005 | [9] -0.008 | [10] -0.03 | Nexturastat A -0.003 | vemurafenib 0.163 | [11] 0.019 | [12] -0.041 | givinostat -0.006 | barasertib 0.028

NA, A0A096LPI6
inactive: IRAK-1-4 Inhibitor I 0.065 | ibrutinib 0.022 | [1] 0.046 | ralimetinib -0.057 | [2] 0.008 | [3] 0.058 | [4] -0.016 | pinometostat -0.043 | [5] 0.018 | [6] 0.004 | [7] -0.018 | [8] 0.032 | [9] 0.051 | [10] 0.039 | Nexturastat A -0.093 | vemurafenib 0.008 | [11] 0.052 | [12] -0.033 | givinostat -0.055 | barasertib -0.003

NUDCD2 (UniProt Q8WVJ2)
Sequence of UniProt Q8WVJ2 (Q8WVJ2 whole entry, looked up): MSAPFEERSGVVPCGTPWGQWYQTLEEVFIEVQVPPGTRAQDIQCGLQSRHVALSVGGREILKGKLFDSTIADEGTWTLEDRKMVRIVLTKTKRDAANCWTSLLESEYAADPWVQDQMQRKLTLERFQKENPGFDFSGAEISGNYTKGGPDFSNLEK
inactive: IRAK-1-4 Inhibitor I -0.032 | ibrutinib -0.035 | [1] -0.027 | ralimetinib 0.033 | [2] -0.045 | [3] -0.248 | [4] -0.012 | pinometostat 0.066 | [5] -0.023 | [6] -0.064 | [7] -0.018 | [8] -0.109 | [9] 0.117 | [10] 0.019 | Nexturastat A 0.082 | vemurafenib -0.014 | [11] 0.008 | [12] -0.039 | givinostat 0.047 | barasertib 0.104

OGFOD1 (UniProt Q8N543)
inactive: IRAK-1-4 Inhibitor I 0.07 | ibrutinib -0.036 | [1] 0.009 | ralimetinib -0.05 | [2] -0.023 | [3] -0.018 | [4] 0.035 | pinometostat -0.011 | [5] -0.028 | [6] 0.036 | [7] -0.013 | [8] -0.01 | [9] 0.013 | [10] 0.033 | Nexturastat A -0.061 | vemurafenib -0.01 | [11] -0.006 | [12] 0.006 | givinostat -0.112 | barasertib 0.009

NRDC isoform 2 (UniProt O43847)
inactive: IRAK-1-4 Inhibitor I 0.003 | ibrutinib -0.033 | [1] -0.026 | ralimetinib 0.011 | [2] -0.04 | [3] 0.053 | [4] 0.029 | pinometostat 0.015 | [5] 0 | [6] 0.037 | [7] 0.001 | [8] -0.053 | [9] 0.01 | [10] 0.03 | Nexturastat A 0 | vemurafenib 0.047 | [11] 0.051 | [12] 0.021 | givinostat 0.017 | barasertib 0.037

MSH2 (UniProt P43246)
active: [6] 0.357
inactive: IRAK-1-4 Inhibitor I -0.024 | ibrutinib -0.066 | [1] 0.018 | ralimetinib -0.031 | [2] -0.041 | [3] -0.019 | [4] 0.023 | pinometostat -0.023 | [5] -0.015 | [7] 0.038 | [8] -0.067 | [9] 0.017 | [10] 0.066 | Nexturastat A -0.018 | vemurafenib 0.069 | [11] 0.08 | [12] 0.019 | givinostat 0.083 | barasertib 0.057

NEDD4L (UniProt Q96PU5)
Sequence of UniProt Q96PU5 (Q96PU5 whole entry, looked up): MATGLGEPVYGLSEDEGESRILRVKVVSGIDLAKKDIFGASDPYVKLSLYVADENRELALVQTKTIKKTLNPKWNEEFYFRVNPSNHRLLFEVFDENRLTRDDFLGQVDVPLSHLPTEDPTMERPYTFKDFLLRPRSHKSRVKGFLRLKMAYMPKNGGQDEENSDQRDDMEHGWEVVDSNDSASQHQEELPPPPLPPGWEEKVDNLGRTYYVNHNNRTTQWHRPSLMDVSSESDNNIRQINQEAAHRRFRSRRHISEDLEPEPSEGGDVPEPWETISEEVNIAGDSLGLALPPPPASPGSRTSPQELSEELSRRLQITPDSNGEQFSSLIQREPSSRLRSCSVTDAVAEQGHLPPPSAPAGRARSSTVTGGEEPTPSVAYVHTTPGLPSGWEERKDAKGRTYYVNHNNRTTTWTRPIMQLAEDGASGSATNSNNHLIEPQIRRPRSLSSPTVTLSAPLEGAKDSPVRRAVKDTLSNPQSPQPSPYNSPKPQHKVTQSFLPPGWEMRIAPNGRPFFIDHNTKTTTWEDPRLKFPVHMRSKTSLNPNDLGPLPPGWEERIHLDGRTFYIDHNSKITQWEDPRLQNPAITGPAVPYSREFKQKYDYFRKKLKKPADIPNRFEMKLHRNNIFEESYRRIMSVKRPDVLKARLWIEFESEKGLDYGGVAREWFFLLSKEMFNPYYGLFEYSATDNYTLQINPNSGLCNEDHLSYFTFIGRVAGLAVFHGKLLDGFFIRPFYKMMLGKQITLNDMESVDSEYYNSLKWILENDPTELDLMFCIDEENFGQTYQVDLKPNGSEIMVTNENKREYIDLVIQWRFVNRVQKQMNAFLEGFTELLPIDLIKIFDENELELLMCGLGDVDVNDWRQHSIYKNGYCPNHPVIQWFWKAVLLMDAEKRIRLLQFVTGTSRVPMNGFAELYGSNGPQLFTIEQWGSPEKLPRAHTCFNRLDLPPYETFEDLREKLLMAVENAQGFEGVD
active: ralimetinib -0.293
inactive: IRAK-1-4 Inhibitor I 0.026 | ibrutinib -0.002 | [1] -0.014 | [2] -0.01 | [3] -0.107 | [4] -0.059 | pinometostat 0.027 | [5] -0.017 | [6] -0.084 | [7] 0.015 | [8] -0.138 | [9] -0.046 | [10] 0.01 | Nexturastat A -0.059 | vemurafenib 0.049 | [11] 0.019 | [12] 0.013 | givinostat 0.056 | barasertib -0.021

NFATC3 (UniProt Q12968)
Sequence of UniProt Q12968 (Q12968 whole entry, looked up): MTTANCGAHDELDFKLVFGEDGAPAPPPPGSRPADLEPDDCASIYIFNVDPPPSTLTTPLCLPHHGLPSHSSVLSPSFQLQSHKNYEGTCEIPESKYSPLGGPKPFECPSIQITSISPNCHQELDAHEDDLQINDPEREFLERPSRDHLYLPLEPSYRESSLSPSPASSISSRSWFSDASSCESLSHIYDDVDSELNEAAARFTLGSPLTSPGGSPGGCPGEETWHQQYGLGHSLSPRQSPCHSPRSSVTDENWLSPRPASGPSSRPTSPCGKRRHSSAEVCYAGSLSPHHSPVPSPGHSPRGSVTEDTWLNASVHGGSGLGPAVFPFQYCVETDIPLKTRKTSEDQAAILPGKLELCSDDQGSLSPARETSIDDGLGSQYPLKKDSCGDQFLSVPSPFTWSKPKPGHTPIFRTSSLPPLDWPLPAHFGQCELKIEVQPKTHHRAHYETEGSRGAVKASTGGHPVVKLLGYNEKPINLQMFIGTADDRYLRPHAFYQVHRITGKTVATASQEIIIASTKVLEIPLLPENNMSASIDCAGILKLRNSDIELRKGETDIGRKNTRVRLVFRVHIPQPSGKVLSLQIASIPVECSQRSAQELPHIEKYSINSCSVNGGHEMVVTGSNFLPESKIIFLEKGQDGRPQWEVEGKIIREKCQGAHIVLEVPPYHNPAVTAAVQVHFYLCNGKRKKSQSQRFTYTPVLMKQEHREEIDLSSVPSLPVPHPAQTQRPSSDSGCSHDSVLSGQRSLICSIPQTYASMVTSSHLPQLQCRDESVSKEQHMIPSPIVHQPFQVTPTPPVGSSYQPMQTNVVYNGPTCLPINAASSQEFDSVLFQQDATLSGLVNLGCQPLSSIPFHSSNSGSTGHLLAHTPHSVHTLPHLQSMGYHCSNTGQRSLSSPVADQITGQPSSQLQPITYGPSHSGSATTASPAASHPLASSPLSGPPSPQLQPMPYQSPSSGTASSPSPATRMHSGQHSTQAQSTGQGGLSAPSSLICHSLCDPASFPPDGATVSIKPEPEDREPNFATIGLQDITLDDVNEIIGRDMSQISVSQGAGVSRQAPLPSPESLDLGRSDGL
inactive: IRAK-1-4 Inhibitor I -0.116 | ibrutinib 0.01 | [2] -0.105 | [3] -0.209 | [4] 0.145 | pinometostat 0.053 | [5] 0.015 | [6] -0.036 | [7] 0.067 | [8] -0.506 | [9] 0 | [10] -0.055 | Nexturastat A 0.047 | vemurafenib -0.033 | [11] 0.094 | [12] 0.116 | givinostat 0.088 | barasertib 0.019
active: [1] -0.406 | ralimetinib 0.386

NFATC2 (UniProt Q13469)
Sequence of UniProt Q13469 (Q13469 whole entry, looked up): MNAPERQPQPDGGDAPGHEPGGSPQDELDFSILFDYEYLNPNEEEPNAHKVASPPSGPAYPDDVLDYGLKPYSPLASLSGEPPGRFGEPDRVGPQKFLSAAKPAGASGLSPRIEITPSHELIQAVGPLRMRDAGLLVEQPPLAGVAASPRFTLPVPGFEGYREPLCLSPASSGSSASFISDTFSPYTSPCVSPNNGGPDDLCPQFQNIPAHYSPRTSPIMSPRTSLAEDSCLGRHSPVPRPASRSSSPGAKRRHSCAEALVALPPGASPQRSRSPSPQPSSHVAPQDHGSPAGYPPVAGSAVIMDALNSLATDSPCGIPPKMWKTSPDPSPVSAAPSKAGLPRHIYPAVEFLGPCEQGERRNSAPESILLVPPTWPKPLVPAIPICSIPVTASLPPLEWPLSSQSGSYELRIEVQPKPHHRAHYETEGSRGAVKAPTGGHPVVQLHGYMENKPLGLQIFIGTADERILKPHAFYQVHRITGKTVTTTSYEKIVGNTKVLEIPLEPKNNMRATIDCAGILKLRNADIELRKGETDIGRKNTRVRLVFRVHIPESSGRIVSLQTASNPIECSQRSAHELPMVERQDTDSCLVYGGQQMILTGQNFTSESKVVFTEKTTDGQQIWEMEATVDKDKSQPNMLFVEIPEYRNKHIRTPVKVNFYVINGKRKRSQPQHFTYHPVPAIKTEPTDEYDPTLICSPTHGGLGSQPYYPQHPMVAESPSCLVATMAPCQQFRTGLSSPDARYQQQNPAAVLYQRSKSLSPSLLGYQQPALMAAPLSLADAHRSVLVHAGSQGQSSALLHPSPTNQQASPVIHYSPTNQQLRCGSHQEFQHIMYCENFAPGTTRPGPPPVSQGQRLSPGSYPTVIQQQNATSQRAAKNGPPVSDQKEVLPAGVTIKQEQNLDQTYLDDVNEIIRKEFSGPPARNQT
inactive: IRAK-1-4 Inhibitor I -0.075 | ibrutinib -0.008 | ralimetinib -0.001 | [2] 0.011 | [3] -0.055 | [4] 0.099 | pinometostat 0.102 | [5] 0.013 | [6] -0.033 | [7] -0.046 | [8] -0.079 | [9] -0.031 | [10] 0.018 | Nexturastat A 0.12 | vemurafenib 0.038 | [11] 0.041 | [12] 0.086 | givinostat 0.192 | barasertib 0.107
active: [1] -0.635
